Compounds with a hit are over-represented: about 9.4% of the library has one in this group of screens.
Pf growth 96h: P. falciparum growth inhibition at 96 hours | actives 6.9% (n = 320,000) | Potency, µM (highest dose often 28.7 µM), for inactives: at the top dose activity change, negative = inhibition, hits mostly inhibitors | P. falciparum luciferase reporter growth, 96 h | AID 504834; note: % is set by controls: 0 for no effect and ±100 for the full control effect
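Two parasite generations (96 h, 37 C, 5% CO2) of compound exposure in infected erythrocytes (0.05% parasitemia, 2% hematocrit). Luciferase-reporter P. falciparum; decreased luminescence indicates inhibited growth, aimed at apicoplast-acting delayed death.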
AMA1-RON2 inh: disrupts binding of P. falciparum AMA1 to RON2; actives 0.2% (n = 360,000); AlphaScreen AMA1-biotinylated RON2 peptide binding; Potency, µM (series often up to 58.2 µM), inactives show at the top dose activity change, negative = inhibition, hits mostly inhibitors;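 note: 0% = vehicle wells and -100% = peptide control; nearly all actives have a fitted effect of over 45% in size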
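AMA1 (3D7) with his tag at 25 nM final met compounds first, then biotinylated RON2 peptide at 25 nM; detection used donor plus acceptor beads, 10 µg/mL apiece, read by AlphaScreen after 30 min at room temperature.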
Pf growth 48h: P. falciparum growth inhibition at 48 hours (one generation); P. falciparum luciferase growth in erythrocytes, 48 h; Potency, µM (highest dose often 28.7 µM), for inactives: at the highest dose activity change, negative = inhibition, usual class: inhibitors; actives 5.9% (n = 310,000); note: % is set by controls: 0 for no effect and ±100 for the full control effect
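In quantitative HTS format, infected erythrocytes bearing luciferase-reporter parasites were treated for a single generation at 37 C. Luminescence after adding detection reagent served as the growth measure.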
SARS PLP yeast: blocks SARS-CoV papain-like protease in a yeast assay; S. cerevisiae expressing SARS-CoV PLpro, growth rescue; Potency, µM (highest dose often 32.9 µM), for inactives: top-dose activity, positive = growth rescue, actives largely listed as activators; actives 0.19% (n = 330,000); AID 485353; calls by dose curve; note: 0% is about no effect; nearly all actives have a fitted effect of over 55% in size
An asterisk follows results filed as active; [ ] = another dose, or the depositor's remark. Unless noted, calls come from the whole dose curve; as a rule, active = well fitted curve in the direction sought with a large enough effect; inconclusive = small, poorly fitted or top-dose-only effect, or another doubt; inactive = no such curve, though single readings can be large; an effect the other way counts as inactive or inconclusive. Potency is the fitted concentration of half-maximal effect.

Results for N#Cc1c(-c2cccc(Br)c2)cc(-c2cccnc2)nc1N ?
Pf growth 96h: inconclusive; AMA1-RON2 inh: -21%; Pf growth 48h: 13µM*; SARS PLP yeast: inconclusive

Results for COc1ccccc1NS(=O)(=O)c1ccc(N/N=C(\C)C(C)C)c([N+](=O)[O-])c1 ?
Pf growth 96h: inconclusive; AMA1-RON2 inh: inconclusive; Pf growth 48h: 8.3µM*; SARS PLP yeast: -5%

Results for Cc1ccc(-c2nnc(SCc3ccc(C#N)cc3)n2Cc2ccco2)cc1 ?
Pf growth 96h: inconclusive; AMA1-RON2 inh: -12%; Pf growth 48h: inconclusive; SARS PLP yeast: inconclusive

Results for COC(=O)CSc1nc(N2CCOCC2)c2c(c1C#N)CC(C)(C)OC2 ?
Pf growth 96h: 32%; AMA1-RON2 inh: 4%; Pf growth 48h: 26%; SARS PLP yeast: 0%

What do the screens show for `O=C(CSCc1c(Cl)cccc1Cl)Nc1ccc2c(c1)OCCO2`?
Pf growth 96h: 3.3µM*; AMA1-RON2 inh: -41%; Pf growth 48h: 49%; SARS PLP yeast: -18%

What do the screens show for `Cn1cccc1/C=C1\CCc2ccccc2C1=O`?
Pf growth 96h: -7%; AMA1-RON2 inh: 14µM*; Pf growth 48h: inactive; SARS PLP yeast: -19%

Results for COc1ccc(NC2CCCN(C(=O)c3ccc(C)nc3)C2)cc1 (configuration not stated) ?
Pf growth 96h: inconclusive; AMA1-RON2 inh: 3%; Pf growth 48h: 0%; SARS PLP yeast: 1%

How did CCCCC(O)(c1ccc(F)cc1)C(CN1CCOCC1)c1ccc(Cl)cc1 (configuration not stated) do in these assays?
Pf growth 96h: 43%; AMA1-RON2 inh: -10%; Pf growth 48h: 1.9µM*; SARS PLP yeast: -9%

How did CCOc1cnn(-c2cc(Oc3ccc(C)cc3)ncn2)c(=O)c1Cl do in these assays?
Pf growth 96h: inconclusive; AMA1-RON2 inh: 9%; SARS PLP yeast: 5%

How did COc1ccc(/C=N/Nc2nc3ccccc3[nH]2)cc1OC do in these assays?
Pf growth 96h: inconclusive; AMA1-RON2 inh: 22%[11.6 µM]; Pf growth 48h: 0.47µM*; SARS PLP yeast: -24%

Results for CN(C)C(=O)N1CCCC(C(=O)NCc2ccccc2)C1 (configuration not stated) ?
Pf growth 96h: 4%; AMA1-RON2 inh: 6%; Pf growth 48h: 20%; SARS PLP yeast: 3%

How did Cc1cc(C)cc(OCC(=O)OCC(=O)NC2CCCCCC2)c1 do in these assays?
Pf growth 96h: -24%; AMA1-RON2 inh: -7%; Pf growth 48h: 21%; SARS PLP yeast: 1%

Results for Cc1ccc(C(C)C)c(OCCNC(=O)c2ccccc2O)c1 ?
Pf growth 96h: inconclusive; AMA1-RON2 inh: 1%; Pf growth 48h: inconclusive; SARS PLP yeast: -17%

What do the screens show for `O=C(Nc1ccncc1)c1cccc(S(=O)(=O)N2CCN(c3ccc(F)cc3)CC2)c1`?
Pf growth 96h: 12µM*; AMA1-RON2 inh: -27%; Pf growth 48h: inconclusive; SARS PLP yeast: -1%

Results for CC(=O)N=c1c(C#N)cc2c(=O)n3cccc(C)c3nc2n1CCCOC(C)C ?
Pf growth 96h: 10µM*; AMA1-RON2 inh: 0%; Pf growth 48h: inconclusive; SARS PLP yeast: 0%

Results for Cc1cc(=O)oc2ccc(OCC(=O)N3CCC(C)CC3)cc12 ?
Pf growth 96h: 0%; AMA1-RON2 inh: -3%; Pf growth 48h: 28%; SARS PLP yeast: -2%

Results for COc1ccc(C2/C=C\CN(C(=O)Nc3ccccc3-c3ccccc3)CC(=O)N2Cc2ccc(F)cc2)cc1 (configuration not stated) ?
Pf growth 96h: 13µM*; AMA1-RON2 inh: 11%; Pf growth 48h: 13µM*; SARS PLP yeast: -5%

Results for COc1ccc(/C=N/NC(=O)c2ccco2)cc1COc1ccc(F)cc1 ?
Pf growth 96h: inconclusive; AMA1-RON2 inh: -9%; Pf growth 48h: 9.3µM*; SARS PLP yeast: -1%

Results for COc1cccc(C2N(c3ccccc3)CCN2c2ccccc2)c1OC ?
Pf growth 96h: 9%; AMA1-RON2 inh: -23%; Pf growth 48h: inconclusive; SARS PLP yeast: 0%

Results for COc1ccc(CCC(=O)N2CCCC(Nc3ccc(C)c(C)c3)C2)cc1OC (configuration not stated) ?
Pf growth 96h: inconclusive; AMA1-RON2 inh: -22%; Pf growth 48h: -26%; SARS PLP yeast: -1%

How did Cc1ccc(CCNC(=O)C2CCCN(S(=O)(=O)c3cccc4nsnc34)C2)cc1 (configuration not stated) do in these assays?
Pf growth 96h: 4.1µM*; AMA1-RON2 inh: 20%; SARS PLP yeast: 11%

How did O=C(Cn1[nH]c(=O)c2ccccc2c1=O)Nc1ccc2c(c1)CCC2 do in these assays?
Pf growth 96h: 1%; AMA1-RON2 inh: 9%; Pf growth 48h: -5%; SARS PLP yeast: -1%
